The whole screen tested about 290,000 compounds, of which about 3,000 (1%) were called active. No stated cut-off is given here; in the data, active means inhibition mostly above about 36% (no sharp cut-off); inactive means mostly below about 34%. The full list was thinned out, with actives kept by preference.
Assay: inhibition of NOD1-driven NF-kB reporter – cell-based, luminescence, uHTS, primary screen (AID 1578);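 further: HEK-293T reporter cells stimulated with the NOD1 agonist gamma-tri-DAP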
Settings: NOD1-driven NF-kB luciferase reporter cells, at 4 µM, hits give high values

inhibition, inactive:
CCN(CC)S(=O)(=O)c1cccc(NC(=O)COC(=O)CCC(=O)c2ccc(F)cc2)c1 -40.1%
CC1(C)CC(=O)c2cc(N=C/C(C(=O)c3ccccc3)=C(\O)c3ccccc3)c(=O)oc2C1 -21.7%
CCN(CC)CCCNC(=O)C1c2ccccc2C(=O)N(CCOC)C1c1ccc(F)cc1 (stereo unspecified) -40.8%
COc1ccc(-c2csc3nc(-c4cccnc4)nc(N4CCC(C(N)=O)CC4)c23)cc1OC 23.4%
Cc1cccc(NC(=S)N/N=C/c2cccn2Cc2ccc(F)cc2)c1 23.3%
Nc1c2c(nc3ccccc13)CCCC2 -26.6%
O=C(COc1ccccc1)Nc1nc(-c2ccc(S(=O)(=O)N3CCOCC3)cc2)cs1 3.4%
O=C(Cc1sc(-c2ccccc2Cl)nc1-c1ccccc1)Nc1ccccc1 -49.4%
Cn1c(CNC(=O)CCNC(=O)c2cccc(F)c2)cc(=O)n(C)c1=O -2.9%
Cc1cc(SCC(=O)c2cccs2)n2nc(C)c(-c3ccccc3)c2n1 20.3%
O=C(NCCc1ccccc1)c1ccc(CS(=O)Cc2cccc(Cl)c2)o1 (stereo unspecified) -20.6%
CS(=O)(=O)N(CC(=O)N1CCCCC1)C1CCCCC1 9.1%
Cc1ccc(N(Cc2cc3ccc(C)cc3[nH]c2=O)C(=O)c2ccco2)cc1 -4%
Fc1ccccc1NC(=S)NCCc1ccccc1 11.7%
COc1ccc(C(=O)/C=C/C(=O)N(Cc2ccc(F)cc2)C(C(=O)NC2CCCCC2)c2ccncc2)c(O)c1 (stereo unspecified) -6.1%
COc1ccc(-c2nnc(SCC(=O)N3c4ccccc4Sc4ccccc43)o2)cc1 -16.3%
Cc1ccc(C(=O)NC(=S)NNS(=O)(=O)c2ccc(C)cc2)cc1 -34.4%
COc1cccc(-c2c[nH]c(=O)[nH]c2=O)c1 -6.8%
CCOC(=O)C1CCCN(C2=NC(=O)/C(=C/c3ccc(OC)cc3)S2)C1 (stereo unspecified) -6.7%
Cc1nc2sc(C(=O)c3ccccc3)c(N)c2c(C)c1C 27.9%
COc1c(Cl)cc(-c2noc(C)c2C(=O)NCCc2ccc(C)cc2)cc1Cl -10.2%
Cc1cc(NC(=O)CSc2cn(CCNC(=O)c3ccccc3)c3ccccc23)no1 11.3%
Cc1ccc2oc(/N=C(\N)NC(=O)C3CC3)nc2c1 -13.8%
CC(=O)CSc1ncnc2sc3c(c12)CCC3 13.2%
O=c1cc(C(F)(F)F)[nH]c(=S)n1-c1ccccc1 -3.4%
CCCCN(Cc1ccccc1)c1ncnc2nc[nH]c12 -41%
O=C(Nc1nc2cc3c(cc2s1)OCCO3)c1cccc(N2C(=O)CCC2=O)c1 -14.7%
COCCCn1c(SCC(=O)Nc2ccc(C(C)=O)cc2)nc2ccccc2c1=O -25.3%
CCSc1nnc(NC(=O)c2cccc(S(=O)(=O)N(C)c3ccccc3)c2)s1 -5.2%
CCn1cc(C(=O)NCCCOC)c(=O)c2cc(S(=O)(=O)N(C)C3CCCCC3)ccc21 -10.9%
Cc1cc(C(=O)CSc2nnc(NCc3ccccc3)s2)c(C)n1C -18.8%
CC(=O)Nc1nnc(CSCc2ccccc2F)s1 -5.5%
CC(C1CC1)N(Cc1ccccc1)C(=O)NC(=O)c1ccc(F)cc1 (stereo unspecified) -23.2%
CCN(CC)S(=O)(=O)c1cccc(NC(=O)c2cncc(Br)c2)c1 -54.6%
Cc1ccc(C(=O)CC(=O)c2ccccc2)cc1 -42.7%
CCN(CC)S(=O)(=O)c1ccc(OC)c(NC(=O)CSc2cc(C)ccc2C)c1 -19.1%
CCOc1ccc2c(c1)OC(c1ccc(OC)cc1)(C(F)(F)F)NC2=O (stereo unspecified) -30.6%
O=C1c2ccccc2C2=Nc3ccccc3SC(c3ccccc3F)C12 (stereo unspecified) 36.8%
O=C(CC1C(=O)NCCN1Cc1cccc(F)c1)NC1CCC1 (stereo unspecified) -28.3%
CCN(CCO)Cc1cc(=O)oc2c(C)c(C)ccc12 8.5%
Cc1cc(C)nc(NS(=O)(=O)c2ccc(NC(=O)c3ccccc3[N+](=O)[O-])cc2)n1 -22.1%
COc1ccc(NC2=NC(=S)N(c3ccccc3C)C23CCCCC3)cc1 -2.5%
CCCC(=O)NC(=S)Nc1cccc(NC(=O)c2ccccc2Cl)c1 -18.6%
Cc1cc2c(c(=O)n1Cc1cccnc1)C(c1cccs1)C(C#N)=C(N)O2 (stereo unspecified) 7%
CN(Cc1nccn1C)C(=O)c1cc(COc2ccc3ncccc3c2)on1 -6.6%
COc1ccc(O)c(/C=C2/SC(=S)N(Cc3ccccc3)C2=O)c1 -3.5%
O=C(CSc1nc2ccccc2s1)NNC(=S)Nc1ccc(Cl)cc1 -14.3%
CC(=O)Nc1cccc(Cl)c1C(=O)O -21.4%
Cc1[nH]n(-c2cccc(Cl)c2)c(=O)c1-c1ccccc1 -18%
C(=N\Nc1nc2ccccc2[nH]1)/c1c[nH]c2ccccc12 34.5%
OCCN1CCN(CC(O)COC(c2ccc(F)cc2)c2ccc(F)cc2)CC1 (stereo unspecified) -11.1%
Cc1ccccc1-n1nc2c(c1NC(=O)c1c(-c3ccccc3Cl)noc1C)CS(=O)(=O)C2 -10.3%
O=Cc1c(NCCN2CCCC2)c2ccccc2[nH]c1=O 0.2%
CSCCC(NC(=O)c1cccc(C)c1)C(=O)O (stereo unspecified) 2%
COc1ccc(OCC(=O)NCCCn2ccnc2)cc1 9.1%
CCOC(=O)c1ccc(NC(=O)c2cc(C)nn2-c2ccccc2)cc1 -1.2%
O=S(=O)(CC(CN1CCCCC1)N1CCCCC1)c1ccc2ccccc2c1 (stereo unspecified) -6.3%
CCn1cc([N+](=O)[O-])c(C(=O)N2N=C(c3ccc(Cl)c(Cl)c3)CC2c2ccccc2O)n1 (stereo unspecified) -14.7%
COC(=O)Nc1ccc(C)c(NC(=O)OC)c1 -7.3%
CCOc1cc(/C=C2/COc3ccccc3C2=O)ccc1OCC(=O)N(C)C 36.8%
CC(=O)Nc1cccc(Cn2cccn2)c1 11.3%
CC1=NN(c2nc(-c3ccc(Cl)cc3)cs2)C(=O)C1 46.6%
O=C1CCC(c2ccccc2)N1C(=O)c1cccnc1 (stereo unspecified) -12.6%
O=Cc1cn(CCC(=O)O)nc1-c1cccc(Br)c1 -28.9%
COc1cc(NC(=O)COc2ccc(Cl)cc2)ccc1-c1cc2ccccc2oc1=O 12.1%
CCOc1ncccc1C(=O)Nc1nnc(C)s1 -28.7%
Cc1cc(N/N=C/c2ccccc2F)nc(NCc2ccccc2)n1 -2.7%
CC1(C)C(=O)CC[C@]2(C)C3C(=O)C=C4[C@H]5C[C@@](C)(C(=O)O)CC[C@]5(C)CC[C@]4(C)[C@]3(C)CC[C@@H]12 (stereo partly specified) -7.3%
COc1cc(SC)ccc1C(=O)Nc1nccs1 -52.4%
CC(C)(C)N=C1NN=C(c2cc3ccccc3o2)CS1 -38.4%
Cc1ccc(NC(=O)COC(=O)C(NS(=O)(=O)c2ccc(Cl)cc2)C(C)O)c(Br)c1 (stereo unspecified) -22.2%
CNC(=S)Nc1cccc(S(=O)(=O)NC2=NCCC2)c1 -13.1%
Cc1ccc(S(=O)(=O)CC(=O)Nc2cc(C)on2)cc1 24.4%
O=C(CSc1nnc(CNC(=O)c2c(F)cccc2F)o1)NCc1ccccc1 -29.1%
OC(CNCC1COc2ccccc2O1)COc1ccc(Cl)cc1 (stereo unspecified) -12.2%
CC(C)(C)NC(=O)C1CCN(S(=O)(=O)c2cccc(C(F)(F)F)c2)CC1 -13.7%
CC(=O)Oc1ccc(/C=C(\NC(=O)c2ccco2)C(=O)Nc2ccc(C(C)=O)cc2)cc1 -31.3%
O=C(CCNC(=O)N1CCn2c1nc1ccccc12)NCc1ccc(Cl)cc1 -26.9%
CCn1c(O)c(N=NC(=O)c2cccs2)c2ccccc21 -38.2%
S=C(Nc1ccc(Cl)cc1Cl)NC1CCCCC1 -5%
Nc1nc(-c2ccccc2)c(N=Nc2cccc3ccccc23)s1 -6.2%
C/C=C(/C)C(=O)OC(C)(C)[C@@H]1Cc2c(ccc3ccc(=O)oc23)O1 -44.4%
Cc1ccc(/C=N/N2CCN(C3c4ccccc4-c4ccccc43)CC2)s1 0.2%
CCN(CC(=O)Nc1ccc(NC(C)=O)cc1)C(=O)C1COc2ccccc2O1 (stereo unspecified) -17.6%
CCOc1ccc2c(c1)C(C)=CC(C)(C)N2S(=O)(=O)c1ccc(C)cc1 -31.4%
CCO[C@@H]1OC(C(=O)N2CCN(C)CC2)=C[C@H](c2csc3ccccc23)[C@H]1CCCO -18%

inhibition, active:
O=C(O)c1ccc(N=Cc2c(O)ccc3oc4c(c23)CCCC4)cc1 60%
O=[N+]([O-])c1ccc2ncnc(Nc3ccc4c(c3)OCCO4)c2c1 65.2%
COc1cc2ncnc(Nc3cccc(Cl)c3)c2cc1OC 45.3%
O=c1c2ccccc2cnn1-c1nc2ccccc2[nH]1 99.7%
COc1cc(-c2cc(C(=O)Nc3cccc(C(C)=O)c3)c3ccccc3n2)cc(OC)c1OC 63.6%
CN(C)c1ccc(/C=N/Nc2cccc(C(=O)O)c2)cc1 72.1%
CC1Cc2ccccc2N1c1ncnc2nc[nH]c12 (stereo unspecified) 71.8%
Cc1cc(NC(=O)CCCS(=O)(=O)c2nc(-c3cccs3)cc(C(F)(F)F)n2)no1 91%
COCCn1c(C)cc(C2=NNC(=Nc3ccccc3F)SC2)c1C 65.1%
Cc1ccc2c(Cl)c(C(=O)Nc3cccnc3)sc2c1 87.9%
CCSC1=C(C#N)C(c2ccccc2Cl)C(C(=O)c2cccs2)C(O)(C(F)(F)F)N1 (stereo unspecified) 64.5%
Cc1cccc2c(N)c3c(nc12)CCCC3 (tested in a mixture with another compound) 53.2%
CCN(CC)S(=O)(=O)c1ccc(F)cc1 71.7%
C=CCNC(=S)N/N=C/c1ccc(C(F)(F)F)cc1 52.7%
COc1cc(/C=C/C(=O)c2ccc(Cl)s2)cc(OC)c1O 76.4%

— PubChem BioAssay AID1578 (Sanford-Burnham Center for Chemical Genomics, 2009)
